From PubChem
AmpC no deterg: qHTS Inhibitors of AmpC Beta-Lactamase (assay without detergent) | P00811 | AmpC nitrocefin hydrolysis, absorbance 480 nm, 0.0001% Triton | Potency, µM (top dose mostly 57.1 µM), without a hit: at the highest dose activity change, negative = inhibition, actives largely listed as inhibitors | 330,000 compounds, 0.52% hits | AID 485341, 2010;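 note: plate controls were no compound for no effect and no enzyme for full effect; nearly all actives have a fitted effect of over 20% in size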
Target sequence (P00811 whole entry, looked up): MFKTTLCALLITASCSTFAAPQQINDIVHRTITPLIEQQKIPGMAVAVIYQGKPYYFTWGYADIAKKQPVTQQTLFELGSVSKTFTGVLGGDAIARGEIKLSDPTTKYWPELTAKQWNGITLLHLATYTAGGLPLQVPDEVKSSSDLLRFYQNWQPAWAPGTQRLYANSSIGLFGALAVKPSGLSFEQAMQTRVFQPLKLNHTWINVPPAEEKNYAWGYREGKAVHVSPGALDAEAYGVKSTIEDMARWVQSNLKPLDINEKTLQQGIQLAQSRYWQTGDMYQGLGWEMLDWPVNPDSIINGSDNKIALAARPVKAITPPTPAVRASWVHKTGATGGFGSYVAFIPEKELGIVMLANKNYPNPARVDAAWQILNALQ
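20 mM phosphate pH 7.0 + 0.01% (detergent screen) or 0.0001% Triton X-100; 5.3 nM AmpC reagent; cpd preinc 15 min RT; nitrocefin (800 uM stock) to start; A480 q20 s × 4 min; Activity was normalised to no-enzyme and no-compound control wells.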
Pf growth 48h: Primary qHTS for delayed death inhibitors of the malarial parasite plastid, 48 hour incubation; 310,000 compounds, 5.9% hits; AID 504832, 2011; Potency, µM (series often up to 28.7 µM), for inactives: at the highest dose activity change, negative = inhibition, usual class: inhibitors; P. falciparum luciferase growth in erythrocytes, 48 h; note: % is set by controls: 0 for no effect and ±100 for the full control effect
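Cell-based growth assay: transgenic P. falciparum expressing firefly luciferase, cultured in red cells within RPMI 1640 containing 0.5% w/v Albumax, 24 mM bicarbonate and gentamycin. A drop in luciferase activity indicates inhibition.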
Sm TGR inh: qHTS Assay for the Inhibitors of Schistosoma Mansoni Peroxiredoxins. Schistosoma mansoni thioredoxin glutathione reductase (TGR), Q962Y6. purified TGR, DTNB reduction, TNB absorbance 405 nm. Potency, µM (titrated, usually from 114 µM), inactives show at the top dose activity change, negative = inhibition, hits mostly inhibitors. 360,000 compounds, 3% hits. AID 485364, 2010; note: % is set by controls: 0 for no effect and ±100 for the full control effect; nearly all actives have a fitted effect of over 60% in size
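TGR 20 nM + NADPH 100 uM (dispensed conc.), cpd preinc 15 min RT; start with NADPH (500 uM addition) then DTNB (15 mM addition). Kinetic TNB absorbance, 405 nm filter. Four-parameter Hill fit across titration.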
AmpC inh detg: qHTS Inhibitors of AmpC Beta-Lactamase (assay with detergent). P00811. AmpC hydrolysis of nitrocefin, absorbance 480 nm, 0.01% Triton. Potency, µM (titrated, usually from 114 µM), for inactives: top-dose activity change, negative = inhibition, most hits filed as inhibitors. 370,000 compounds, 0.041% hits;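 note: 0% = no-compound wells and -100% = no-enzyme wells; nearly all actives have a fitted effect of over 25% in size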
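20 mM phosphate pH 7.0 + 0.01% (detergent screen) or 0.0001% Triton X-100; 5.3 nM AmpC reagent; cpd preinc 15 min RT; nitrocefin (800 uM stock) to start; A480 q20 s × 4 min; Activity was normalised to no-enzyme and no-compound control wells.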
Pf growth 96h: Primary qHTS for delayed death inhibitors of the malarial parasite plastid, 96 hour incubation; P. falciparum luciferase reporter growth, 96 h; Potency, µM (highest dose often 28.7 µM), for inactives: top-dose activity change, negative = inhibition, usual class: inhibitors; 320,000 compounds, 6.9% hits; note: % is set by controls: 0 for no effect and ±100 for the full control effect
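P. falciparum expressing integrated firefly luciferase, in erythrocytes at 2% hematocrit, 0.05% parasitemia, incubated with compounds 96 h at 37 C, 5% CO2. Growth inhibition read as loss of luminescence; two-generation exposure targets delayed-death apicoplast inhibitors.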
SARS PLpro yeast: qHTS of Yeast-based Assay for SARS-CoV PLP | 330,000 compounds, 0.19% hits | Potency, µM (doses to about 32.9 µM), for the others: at the highest dose activity, positive = growth rescue, most hits filed as activators | S. cerevisiae expressing SARS-CoV PLpro, growth rescue; calls by dose curve; note: 0% is about no effect; nearly all actives have a fitted effect of over 55% in size
* = called active by the depositor; [ ] = remark or other dose. Sampled rows, rich in hits. Any-hit rate of the full collection: about 12%. Unless noted, calls come from the whole dose curve; as a rule, active = well fitted curve in the direction sought with a large enough effect; inconclusive = small, poorly fitted or top-dose-only effect, or another doubt; inactive = no such curve, though single readings can be large; an effect the other way counts as inactive or inconclusive. Potency is the fitted concentration of half-maximal effect.

Screening CCOCCCNC(=O)c1ccc2c(c1)NC(=O)C(CS(=O)(=O)Cc1ccc(F)cc1Cl)N2 (stereo not drawn) returned Sm TGR inh -19% and AmpC inh detg -6%.
Cn1c(C(=O)NCc2ccc(F)cc2)cc2cc(S(=O)(=O)N3CCCCC3)ccc21 was read as Sm TGR inh 8% and AmpC inh detg 11%.
For COc1ccc(N2CCN(c3cc(C)c4ccc(O)cc4n3)CC2)cc1 the results were AmpC no deterg -20%, Pf growth 48h 13µM*, Sm TGR inh 2%, AmpC inh detg inconclusive, Pf growth 96h 126% and SARS PLpro yeast 7%.
O=C(O)CCc1ccc(-c2ccc(F)cc2)n1CC1CCCO1 (stereo not drawn) was read as AmpC no deterg -14%, Pf growth 48h 3%, Sm TGR inh inconclusive, AmpC inh detg 0%, Pf growth 96h 6% and SARS PLpro yeast 2%.
`CC(=O)Nc1ccc(C(=O)Nc2ccncc2)cc1` gave AmpC no deterg -8%, Pf growth 48h 3%, Sm TGR inh -5%, AmpC inh detg -5%, Pf growth 96h 0% and SARS PLpro yeast 0%.
For C=CCn1c(SCC(=O)N(C(C)CC)C2CCS(=O)(=O)C2)nc2ccccc2c1=O (stereo not drawn) the results were AmpC no deterg 55%, Pf growth 48h inconclusive, Sm TGR inh 0%, AmpC inh detg -27%, Pf growth 96h 5.9µM* and SARS PLpro yeast -2%.
CCOC(=O)c1ccc(NC(=O)NC2CC3CCC(C2)N3Cc2nnnn2C(C)(C)C)cc1 (stereo not drawn) was read as AmpC no deterg 3%, Pf growth 48h 2.1µM*, Sm TGR inh 0%, AmpC inh detg inconclusive, Pf growth 96h -13% and SARS PLpro yeast -2%.
For Cc1ccc(CNC(=O)c2ccc(N3CCC4(CC3)CC(c3ccccc3)=NO4)c(NC(=O)c3ccco3)c2)cc1 the results were AmpC no deterg -26%, Pf growth 48h inconclusive, Sm TGR inh -1%, AmpC inh detg -3%, Pf growth 96h 1µM* and SARS PLpro yeast 8%.
Screening C=C(C)CSc1nc2ncccc2[nH]1 returned AmpC no deterg -9%, Pf growth 48h 3%, Sm TGR inh 7%, AmpC inh detg -7%, Pf growth 96h -22% and SARS PLpro yeast -3%.
Screening COc1cc(O)c(C(CCN2CCOCC2)c2ccc3c(c2)OCO3)c(OC)c1 (stereo not drawn) returned AmpC no deterg 32%, Pf growth 48h 1.7µM*, Sm TGR inh -30%, AmpC inh detg -1%, Pf growth 96h 2.3µM* and SARS PLpro yeast 1%.
`CCOc1ccc(-n2c(Cc3cc(=O)[nH]c(=O)[nH]3)nnc2SCC(=O)NC2CCCC2)cc1` gave AmpC no deterg -2%, Sm TGR inh inconclusive, AmpC inh detg -12%, Pf growth 96h 10µM* and SARS PLpro yeast -2%.
Screening COc1ccc(OC)c(NC(=O)c2oc3c(c2C)-c2nn(Cc4ccc(Cl)cc4)cc2CC3)c1 returned Sm TGR inh 7% and AmpC inh detg 21%.
Cc1ccc(Cl)cc1Nc1nn2c(=O)c3ccc(C(=O)NC(C)c4ccccc4)cc3nc2s1 (stereo not drawn) was read as Sm TGR inh -1% and AmpC inh detg 1%.
O=C1/C(=C/c2ccccn2)SC(=S)N1NS(=O)(=O)c1ccccc1 was read as AmpC no deterg -26%, Pf growth 48h -9%, Sm TGR inh 45µM*, AmpC inh detg -15%, Pf growth 96h 20% and SARS PLpro yeast 4%.
COc1cc(SC)ccc1C(=O)NCCOc1ccc(F)cc1 was read as AmpC no deterg 1%, Pf growth 48h 98%, Sm TGR inh -1%, AmpC inh detg 4%, Pf growth 96h -2% and SARS PLpro yeast -9%.
`CCCCNC(=O)c1c(-c2ccccc2)c(-c2ccccc2)nn(C)c1=O` gave Sm TGR inh 0% and AmpC inh detg 2%.
Screening O=c1c2ccccc2ncn1-c1cccc(Br)c1 returned AmpC no deterg -9%, Pf growth 48h 26%, Sm TGR inh 13%, AmpC inh detg inconclusive, Pf growth 96h 1.7µM* and SARS PLpro yeast 2%.
`Cc1cccc(C)c1NC(=O)C(=O)NCCc1c[nH]c2ccccc12` gave AmpC no deterg -22%, Pf growth 48h 5.2µM*, Sm TGR inh -1%, AmpC inh detg 2%, Pf growth 96h inconclusive and SARS PLpro yeast 0%.
CCOC(=O)C1C2C=CC3(CN(Cc4ccco4)C(=O)C13)O2 (stereo not drawn) was read as AmpC no deterg -1%, Pf growth 48h -21%, Sm TGR inh 32µM*, AmpC inh detg -15%, Pf growth 96h -9%[5.75 µM] and SARS PLpro yeast 9%.
`CN(Cc1ccccc1)Cc1nc2c(c(=O)n(C)c(=O)n2C)n1CCCc1ccccc1` gave AmpC no deterg -1%, Pf growth 48h -19%, Sm TGR inh 1%, AmpC inh detg inconclusive, Pf growth 96h 10µM* and SARS PLpro yeast -2%.
`COc1cc2c(cc1OC)C(c1ccccc1)=NCC2` gave AmpC no deterg -8%, Pf growth 48h 15%, Sm TGR inh -8%, AmpC inh detg -13%, Pf growth 96h inconclusive and SARS PLpro yeast -2%.
`Cc1ccc(C23CC4CC(CC(CC(=O)N5CCOCC5)(C4)C2)C3)cc1` gave AmpC no deterg 257%, Pf growth 48h inconclusive, Sm TGR inh -14%, AmpC inh detg 3%, Pf growth 96h inconclusive and SARS PLpro yeast -9%.
For CN(c1ccccc1)S(=O)(=O)c1cccc(NC(=O)c2ccc3ncsc3c2)c1 the results were AmpC no deterg -49%, Pf growth 48h inconclusive, Sm TGR inh -4%, AmpC inh detg -4%, Pf growth 96h 10µM* and SARS PLpro yeast -2%.
`COc1ccc(C(=O)c2oc3ccccc3c2NC(=O)c2cc(=O)c3ccc(C)cc3o2)cc1Cl` gave Sm TGR inh -10% and AmpC inh detg 3%.
`COc1ccc2nc(C)cc(SCC(=O)N/N=C/c3ccccc3)c2c1` gave AmpC no deterg 19%, Pf growth 48h -21%, Sm TGR inh 3%, AmpC inh detg 2%, Pf growth 96h 4.1µM* and SARS PLpro yeast 22%.
